Screening data deposited in PubChem by NMMLSC.
In the library only some 0.37% were active in any assay of this set; here they are far more common.
Cdc42 wt GTP: modulators (inhibitors or activators) of GTP binding to human Cdc42 wildtype; GST-Cdc42 beads, Bodipy-GTP binding, flow cytometry; actives lie on both sides; P60953; percent activity (GTP binding), % at 10 µM; 190,000 compounds, 0.2% hits;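 active means percent activity GTP binding at least 20 points away from the 100% baseline, either down as inhibitor or up as activator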;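 further: median bead fluorescence of bound Bodipy-FL-GTP at 100 nM; 0% = excess unlabeled GTP control and 100% = no compound control; below 100% means less GTP binding so inhibitor and above means activator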
Target sequence (P60953 whole entry, looked up): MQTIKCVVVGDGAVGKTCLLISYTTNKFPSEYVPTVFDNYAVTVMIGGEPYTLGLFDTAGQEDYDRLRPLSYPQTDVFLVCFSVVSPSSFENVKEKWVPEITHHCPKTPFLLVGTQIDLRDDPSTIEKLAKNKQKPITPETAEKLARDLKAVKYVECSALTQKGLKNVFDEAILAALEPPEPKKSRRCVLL
Rab7 wt modul: modulators of GTP binding to dog Rab7 wildtype GTPase; GST-Rab7 beads, fluorescent GTP binding, flow cytometry; actives lie on both sides; untreated = 100%, excess cold GTP = 0%; 190,000 compounds, 0.055% hits; AID 758; GTP binding activity (percent of control), % at 10 µM;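 active means fluorescent GTP binding to Rab7 beads changed by at least 20 points from the 100% baseline, either direction, mostly lower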;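 further: median green fluorescence of bound Bodipy-FL-GTP per Rab7 bead population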
HRas wt GTP bind: modulators of GTP binding to human HRas wildtype | 190,000 compounds, 0.14% hits | GST-Ras wt beads, Bodipy-FL-GTP binding, flow cytometry; actives lie on both sides | GTP binding activity, % at 10 µM | P01112;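 active means GTP binding activity at least 20% away from the 100% baseline, either lowered as inhibitor or raised as activator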;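 further: 0% = unlabeled GTP competition control and 100% = no-compound control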
Rab2A wt mod: changes GTP binding to wildtype dog Rab2A, up or down; P61105; GST-Rab2 wt beads, Bodipy-GTP binding, flow cytometry; GTP binding activity, % at 10 µM; 190,000 compounds, 0.19% hits;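 active means GTP binding activity at least 20 points away from 100%, either lowered or raised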;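 further: 0% = beads with excess unlabeled GTP and 100% = no-compound control corrected for plate trend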
Rac1 wt GTP bind: modulators of human Rac1 wildtype GTP binding; P63000; GTP binding activity (% of control), % at 10 µM; 190,000 compounds, 0.27% hits; GST-Rac1 beads, fluorescent GTP binding, flow cytometry; actives lie on both sides; 0 = cold GTP competed, 100 = untreated;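 active means GTP binding activity at least 20 points away from the 100% control level, either lower or higher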
Rac1 mut GTP: modulators of GTP binding to human Rac1 activated mutant | 190,000 compounds, 0.11% hits | P63000 | GST-Rac1 activated beads, fluorescent GTP binding, flow cytometry; actives lie on both sides; 100% means binding = to untreated wells | AID 764 | percent activity (GTP binding), % at 10 µM;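 active means GTP binding at least 20 percentage points away from the 100% baseline, in either direction, so actives lie on both sides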
* marks the source's active call; other numbers are inactive results; [ ] = another dose, or the depositor's remark.

SMILES | Cdc42 wt GTP | Rab7 wt modul | HRas wt GTP bind | Rab2A wt mod | Rac1 wt GTP bind | Rac1 mut GTP
[N-]=[N+]=NC1C[C@H](n2ccc(=O)[nH]c2=O)O[C@@H]1CO (stereo partly drawn) | 97 | 96 | 99 | 100 | 102 | 98
O=c1[nH]c(=S)[nH]c(O)c1N=Nc1ccc2c(c1)OCO2 | 91 | 97 | 93 | 94 | 94 | 92
CC(Oc1ccc(-c2ccccc2)cc1)C(=O)O (stereo not drawn) | 161*[activator] | 126*[activator] | 137*[activator] | 141*[activator] | 157*[activator] | 130*[activator]
Cc1nn(Cc2ccccc2Cl)c(C)c1C(=O)NC1CCCc2ccccc21 (stereo not drawn) | 98 | 96 | 96 | 99 | 104 | 100
CCCCn1c(O)c(C=NCCN2CCCCC2)c(=O)[nH]c1=O | 103 | 96 | 102 | 104 | 102 | 100
COc1ccc(-c2cc(=NCCCCCC(=O)O)c3cc(C)ccc3o2)cc1 | 69* | 93 | 73* | 70* | 71* | 88
CCC(C)NC(=O)c1c(N)n(CCCOC)c2nc3ccccc3nc12 (stereo not drawn) | 99 | 99 | 99 | 99 | 99 | 98
Cc1ccc(C2SCC(=O)Nc3c2c(=O)[nH]n3C2CCOC(C)(C)C2)cc1 (stereo not drawn) | 102 | 101 | 100 | 101 | 102 | 98
Cc1cc(C)cc(N2C(=O)NC(=O)/C(=C\C=C\c3ccco3)C2=O)c1 | 78* | 88 | 85 | 83 | 78* | 84
CC1(C)CC(n2[nH]c(=O)c3c2NC(=O)CSC3c2ccccc2)CCO1 (stereo not drawn) | 94 | 96 | 97 | 75* | 102 | 96
O=c1[nH]c(=S)[nH]c(O)c1N=Nc1cc2c(cc1[N+](=O)[O-])OCO2 | 79* | 85 | 82 | 81 | 83 | 79*
COCCCn1c(N)c(C(=O)Nc2sc3c(c2C(=O)OC)CCCC3)c2nc3ccccc3nc21 | 67* | 84 | 65* | 66* | 84 | 82
